Screens as filed in PubChem.
Pol kappa inh: qHTS for Inhibitors of Polymerase Kappa. DNA polymerase kappa (Homo sapiens), Q9UBT6. purified Pol kappa, fluorescent DNA synthesis assay, 10 min. Potency, µM (series often up to 107 µM), hits mostly inhibitors. hit rate 0.53% among 400,000. AID 588579, 2011
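Kinetic fluorescence readout at 0 and 10 min followed reaction start with substrate at 50 nM final. Beforehand, enzyme (10 nM Pol kappa) stood 15 min with compound at room temperature; buffer-only wells were negative controls.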
L3MBTL1 block: qHTS Assay for the Inhibitors of L3MBTL1 | AlphaScreen L3MBTL1–H3K9me1 peptide binding | Potency, µM (top dose mostly 57.1 µM), most hits filed as inhibitors | hit rate 0.66% among 230,000; further: nearly all actives have a fitted effect of over 60% in size
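Displacement of a biotinylated histone H3(1-15) peptide monomethylated at Lys9 (75 nM) from L3MBTL1 (50 nM) was measured by AlphaScreen after a 30 min room-temperature compound incubation; cefsulodin titration served as intraplate control.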
POLI inh: qHTS for Inhibitors of Polymerase Iota. hit rate 1% among 390,000. Potency, µM (doses to about 115 µM), actives largely listed as inhibitors. AID 588590, 2011. DNA polymerase iota (Homo sapiens), Q9UNA4. Pol iota fluorescent replication assay, 10 min
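Fluorescent replication assay read twice, at 0 min and 10 min after adding 50 nM (final) substrate. Enzyme (10 nM) and compounds were first incubated 15 min at room temperature; enzyme-free buffer wells were negative controls.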
WRN helicase inh: qHTS for Inhibitors of WRN Helicase; Bifunctional 3'-5' exonuclease/ATP-dependent helicase WRN (Homo sapiens), Q14191; WRN helicase unwinding, fluorescent forked duplex, kinetic; Potency, µM (highest dose often 114 µM), most hits filed as inhibitors; hit rate 0.46% among 360,000; further: nearly all actives have a fitted effect of over 55% in size
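Fluorescence dequenching readout, ex 525 nm/em 598 nm, kinetic mode: forked duplex DNA (100 nM final) with adjacent fluorophore and quencher unwound by WRN (20 nM final) with 2 mM ATP. Compound preincubation 15 min, room temperature.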
Pol eta inh: qHTS for Inhibitors of Polymerase Eta; recombinant Pol eta, fluorescent DNA replication assay; DNA polymerase eta (Homo sapiens), Q9Y253; hit rate 1.2% among 390,000; Potency, µM (titrated, usually from 114 µM), usual class: inhibitors; AID 588591, 2011
Target sequence (Q9Y253 whole entry, looked up): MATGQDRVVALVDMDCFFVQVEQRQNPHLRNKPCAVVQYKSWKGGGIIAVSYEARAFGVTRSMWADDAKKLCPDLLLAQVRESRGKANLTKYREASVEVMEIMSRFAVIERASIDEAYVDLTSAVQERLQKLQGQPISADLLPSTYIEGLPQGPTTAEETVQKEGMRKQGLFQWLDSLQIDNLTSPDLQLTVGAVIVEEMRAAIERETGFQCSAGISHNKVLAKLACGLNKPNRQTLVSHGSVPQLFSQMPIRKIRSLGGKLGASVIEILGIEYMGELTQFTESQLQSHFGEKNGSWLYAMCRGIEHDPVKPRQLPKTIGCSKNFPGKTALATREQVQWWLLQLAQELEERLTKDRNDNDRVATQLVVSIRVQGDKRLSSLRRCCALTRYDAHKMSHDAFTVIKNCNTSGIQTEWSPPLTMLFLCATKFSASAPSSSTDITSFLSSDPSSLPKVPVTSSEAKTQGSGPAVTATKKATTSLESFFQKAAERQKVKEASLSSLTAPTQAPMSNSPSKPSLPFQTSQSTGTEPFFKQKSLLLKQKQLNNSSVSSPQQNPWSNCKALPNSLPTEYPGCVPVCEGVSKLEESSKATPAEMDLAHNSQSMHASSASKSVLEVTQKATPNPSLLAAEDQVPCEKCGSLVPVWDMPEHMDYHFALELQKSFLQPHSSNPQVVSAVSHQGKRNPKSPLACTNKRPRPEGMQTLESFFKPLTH
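Pol eta (10 nM) was preincubated with compounds for 15 min at room temperature, after which fluorescent replication substrate (50 nM final) was added to start the reaction. Fluorescence was read kinetically at 0 and 10 min.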
POLB inh: qHTS Assay for Inhibitors of DNA Polymerase Beta | P06746 | Pol beta primer extension/strand displacement, fluorescence kinetic | Potency, µM (series often up to 114 µM), usual class: inhibitors | hit rate 1.3% among 340,000
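Pol beta (10 nM) and compounds were preincubated 15 min at room temperature, then 50 nM substrate (final) started primer extension/strand displacement. Reads were taken at 0 and 10 min; concentration-response data were fitted to a four-parameter Hill equation.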
Large screens that a line does not name were inactive. Hits are enriched below; roughly 2.5% of the tested compounds scored in any of these assays. The call rests on the fitted dose curve; in most records, active means well fitted curve in the direction sought with a large enough effect; inconclusive means small, poorly fitted or top-dose-only effect, or another doubt; inactive means no such curve, though single readings can be large; an effect the other way counts as inactive or inconclusive.

Cc1ccc(N2CC(C(=O)OCC(=O)Nc3cccc(Cl)c3C)CC2=O)cc1 (stereo not given)	none (no result: POLB inh)
CCOC(=O)Cc1csc(N/N=C/c2cccc([N+](=O)[O-])c2)n1	none (no result: L3MBTL1 block)
COc1ccc(NS(=O)(=O)c2ccc(NC(=S)NC(=O)/C=C/c3ccccc3)cc2)nn1	POLI inh inconclusive, WRN helicase inh inconclusive, Pol eta inh 79µM
CC(=O)N1CCc2cc(Br)cc(S(=O)(=O)N3CCC(C(=O)Nc4ccc(C(C)C)cc4)CC3)c21	Pol kappa inh inconclusive, POLI inh 35µM (no result: L3MBTL1 block, WRN helicase inh)
Cc1ccc(NC(=O)c2cccc3c2C(=O)N(C2CCCCC2)C3)cc1	none
O=C1c2ccccc2C(=O)N1CCc1csc(NNc2nc(CCN3C(=O)c4ccccc4C3=O)cs2)n1	Pol kappa inh 89.1µM, POLI inh inconclusive, Pol eta inh inconclusive, POLB inh 25.1µM (no result: L3MBTL1 block)
CCC(=O)Nc1c(C#N)c2nc3ccccc3nc2n1-c1ccc(C)cc1	none (no result: L3MBTL1 block, POLB inh)
CCNc1nc(NCC)n2c(SCC(=O)Nc3ccccc3C(F)(F)F)nnc2n1	Pol kappa inh inconclusive, L3MBTL1 block inconclusive, POLI inh 79.4µM, Pol eta inh inconclusive (no result: POLB inh)
O=C(Cn1ncc2c3ccccc3n(Cc3ccccc3)c2c1=O)NCCc1ccc(Cl)cc1	none (no result: L3MBTL1 block, WRN helicase inh)
Cc1cccc(Nc2nc(N)c([N+](=O)[O-])c(N3CCCC(C)C3)n2)c1 (stereo not given)	L3MBTL1 block 32µM
COc1cc(OC)c2c(-c3ccccc3)cc(=O)oc2c1C(CC(=O)N1CCCC1)c1ccc2c(c1)OCO2 (stereo not given)	Pol kappa inh inconclusive, POLI inh 79.4µM, POLB inh 50.1µM (no result: L3MBTL1 block)
COc1ccc(CCNC(=O)c2cc3c(=O)n4ccccc4nc3n(CCCN3CCOCC3)c2=N)cc1	none (no result: L3MBTL1 block)
CC(=O)N1CCN(c2ccc(NCc3ccccc3)cc2)CC1	none
COc1cc(/C=N/Nc2ccc(Cl)nn2)cc(OC)c1O	none (no result: L3MBTL1 block)
COC(=O)[C@H](CC(C)C)NC(=O)Nc1ccccc1F	none (no result: L3MBTL1 block)
CCc1nnc(NS(=O)(=O)c2ccc(NC(=S)NC(=O)c3ccc(Br)cc3)cc2)s1	WRN helicase inh inconclusive, Pol eta inh inconclusive
C=CCOc1nc(N(C)C)nc(N(C)C)n1	none
CCn1c(SCC(=O)Nc2sccc2C(N)=O)nnc1C1CC1	Pol kappa inh inconclusive, POLI inh 56µM (no result: POLB inh)
O=C(CSc1nnc(NC(=O)C2CC(=O)N(c3ccccc3)C2)s1)NCc1ccco1 (stereo not given)	Pol kappa inh inconclusive, POLI inh 50.1µM, Pol eta inh inconclusive, POLB inh 89.1µM (no result: L3MBTL1 block)
COc1ccc(C23CC4CC(CC(C(=O)O)(C4)C2)C3)c(F)c1	none (no result: L3MBTL1 block)
O=C(O)c1cccc2c1C(=O)c1ccccc1-2	none
CC1CCN(C(=O)CSc2nc3[nH]ncc3c(=O)[nH]2)CC1	none
Cc1cccc2nc(CSCc3ccco3)cn12	L3MBTL1 block inconclusive, POLI inh inconclusive, Pol eta inh 20µM, POLB inh 40µM
O=C(N/N=C/c1ccoc1)c1ccccc1Br	POLI inh inconclusive (no result: L3MBTL1 block)
CCCOc1ccc(C(=O)Nc2cc3c(cc2N2CCCCC2)n(C)c(=O)n3C)cc1	none (no result: L3MBTL1 block, WRN helicase inh)
COc1ccc(NC(=O)CCc2nnc3ccc(NCc4ccc5c(c4)OCO5)nn23)cc1	POLI inh 45µM, POLB inh inconclusive (no result: L3MBTL1 block)
COc1ccc(-n2nnnc2SCC(=O)NNC(=O)c2ccc([N+](=O)[O-])cc2)cc1	POLI inh inconclusive
O=C1CSC(=S)N1N1C(=O)c2cccc([N+](=O)[O-])c2C1=O	POLB inh 3.2µM (no result: Pol kappa inh, L3MBTL1 block, POLI inh, WRN helicase inh, Pol eta inh)
CC(=O)c1ccc(NC(=S)N2CCN(c3ccccn3)CC2)cc1	Pol eta inh 89.1µM (no result: L3MBTL1 block)
CSc1ccc(/C=N/NC(=O)c2ccc(C)c(C)c2)cc1	POLI inh inconclusive, Pol eta inh inconclusive, POLB inh 25µM
CCOC(=O)C1CCCN(C(=O)CSc2ccc(NC(C)=O)cc2)C1 (stereo not given)	none
COc1ccccc1NC(=O)Cn1nnc(C(=O)Nc2ccccc2Br)c1N	POLI inh inconclusive (no result: L3MBTL1 block, WRN helicase inh)
